Test results from PubChem BioAssay (NCATS).
Results filed as inconclusive are left out. Calls of active or inactive are those of the source. The call rests on the fitted dose curve; in most records, active means well fitted cell-killing curve with a large enough effect; inconclusive means small, poorly fitted or top-dose-only effect, or effect the other way; inactive means flat fitted curve, though single readings scatter.

Assays:
Assay in all cases: Primary qHTS to identify gynecologic anti-cancer compounds using libraries of approved drugs and bioactive compounds (AID 1345084); further: nearly all actives have a fitted effect of over 55% in size
Settings in all cases: Gynecologic cancer cell panel viability, ATPlite luminescence, 48 h; series mostly up to 57.5 µM
JEG-3 = system: JEG-3
Method in brief: (§1)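 Cytotoxicity screen measuring ATP content by luciferase luminescence. Each compound is applied at five concentrations for 48 h at 37 C with 5% CO2.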

OV90 = system: OV90
Method in brief: as §1

PA-1 = system: PA-1
Method in brief: as §1

Tov-21-G = system: Tov-21-G
Method in brief: as §1

Tov112D = system: Tov112D
Method in brief: as §1
On the % scale 0 is the no-effect control and ±100 the full control effect.

O=C(O)CC1CCC(c2ccc(-c3ccc4nc(C(=O)NCc5ccc(OC(F)(F)F)cc5)cn4c3)cc2)CC1 (centres undefined)
inactive: Potency (JEG-3) | Potency (OV90) | Potency (PA-1) | Potency (Tov-21-G) | Potency (Tov112D)

CC1(C)CC[C@]2(C(=O)O[C@@H]3O[C@H](CO)[C@@H](O)[C@H](O)[C@H]3O)CC[C@]3(C)C(=CCC4[C@@]5(C)C[C@@H](O)[C@H](O)[C@](C)(C(=O)O)C5CC[C@]43C)C2C1O (some centres undefined)
inactive: Potency (JEG-3) | Potency (OV90) | Potency (PA-1) | Potency (Tov-21-G) | Potency (Tov112D)

CCC(O)C(C)C1CCC(C(C)C(=O)O)O1 (centres undefined)
inactive: Potency (JEG-3) | Potency (OV90) | Potency (PA-1) | Potency (Tov-21-G) | Potency (Tov112D)

OC[C@H]1O[C@@H](Oc2ccccc2)[C@H](O)[C@@H](O)[C@@H]1O
inactive: Potency (JEG-3) | Potency (OV90) | Potency (PA-1) | Potency (Tov-21-G) | Potency (Tov112D)

CCNC(=O)C1OC(n2cnc3c(N)nc(NCCc4ccc(CCC(=O)O)cc4)nc32)C(O)C1O (centres undefined)
inactive: Potency (JEG-3) | Potency (OV90) | Potency (PA-1) | Potency (Tov-21-G) | Potency (Tov112D)

C=C(C(=O)O)[C@H]1C[C@]2(C)[C@@H](O)CC[C@]23O[C@H]1C[C@@H]3C
inactive: Potency (JEG-3) | Potency (OV90) | Potency (PA-1) | Potency (Tov-21-G) | Potency (Tov112D)

C[C@@H]1O[C@@H](O[C@@H]2[C@@H](O)[C@@H](O[C@]3(CO)O[C@H](CO)[C@@H](O)[C@@H]3OC(=O)/C=C/c3ccc(O)cc3)O[C@H](CO)[C@H]2OC(=O)/C=C/c2ccc(O)cc2)[C@H](O)[C@H](O)[C@H]1O[C@@H]1O[C@@H](C)[C@H](O[C@@H]2OC[C@](O)(CO)[C@H]2O)[C@@H](O)[C@H]1O
inactive: activity change, negative = cytotoxicity (JEG-3) 3.39% [at 11.6 µM] | activity change, negative = cytotoxicity (OV90) -2.82% [at 11.6 µM] | activity change, negative = cytotoxicity (PA-1) 32.6% [at 11.6 µM] | activity change, negative = cytotoxicity (Tov-21-G) 7.09% [at 11.6 µM] | activity change, negative = cytotoxicity (Tov112D) 12.6% [at 11.6 µM]

C[C@@H]1O[C@@H](O[C@@H]2[C@@H](O)[C@H](O[C@H]3[C@H](O[C@H]4CC[C@@]5(C)C(CC[C@]6(C)C5CC=C5[C@@H]7CC(C)(C)CC[C@]7(C(=O)O[C@@H]7O[C@H](CO)[C@@H](O)[C@H](O)[C@H]7O[C@@H]7O[C@@H](C)[C@H](O[C@@H]8O[C@@H](C)[C@H](O)[C@@H](O)[C@H]8O)[C@@H](O)[C@H]7O)CC[C@]56C)[C@@]4(C)CO)O[C@H](C(=O)O)[C@@H](O)[C@@H]3O)O[C@H](CO)[C@H]2O)[C@H](O)[C@H](O)[C@H]1O (some centres undefined)
inactive: activity change, negative = cytotoxicity (JEG-3) 8.58% [at 6.55 µM] | activity change, negative = cytotoxicity (OV90) 6.41% [at 6.55 µM] | activity change, negative = cytotoxicity (PA-1) 2.55% [at 6.55 µM] | activity change, negative = cytotoxicity (Tov-21-G) -1.58% [at 6.55 µM] | activity change, negative = cytotoxicity (Tov112D) 10.3% [at 6.55 µM]

OC[C@@]1(O)CO[C@@H](OC[C@H]2O[C@@H](Oc3c[nH]c4ccccc34)[C@H](O)[C@@H](O)[C@@H]2O)[C@@H]1O
inactive: Potency (JEG-3) | Potency (OV90) | Potency (PA-1) | Potency (Tov-21-G) | Potency (Tov112D)

COC1=CC(=O)CC(C)C12Oc1cc(OC)cc(O)c1C2=O (centres undefined)
inactive: Potency (JEG-3) | Potency (OV90) | Potency (PA-1) | Potency (Tov-21-G) | Potency (Tov112D)

Cc1cc(C(=O)Nc2cccc(C(=O)Nc3cccc(C(F)(F)F)c3)c2)on1
inactive: Potency (JEG-3) | Potency (OV90) | Potency (PA-1) | Potency (Tov112D)

CC(C)(O)c1ccc2c(c1)C(O)C[C@H]1[C@](C)(C(=O)O)CCC[C@]21C (some centres undefined)
inactive: Potency (JEG-3) | Potency (OV90) | Potency (PA-1) | Potency (Tov-21-G) | Potency (Tov112D)

O=S(=O)(c1ccc(S(=O)(=O)n2cnc3ccccc32)cc1)N1CCCCCC1
inactive: Potency (JEG-3) | Potency (OV90) | Potency (PA-1) | Potency (Tov-21-G) | Potency (Tov112D)

NC(=O)[C@H](O[C@@H]1O[C@H](CO)[C@@H](O)[C@H](O)[C@H]1O)c1ccccc1
inactive: Potency (JEG-3) | Potency (OV90) | Potency (PA-1) | Potency (Tov-21-G) | Potency (Tov112D)

COc1c(Nc2ncc(Cl)c(N[C@H]3[C@@H](C(N)=O)[C@@H]4C=C[C@H]3C4)n2)ccc2c1CC[C@@H](N1CCOCC1)CC2
inactive: Potency (JEG-3) | Potency (OV90) | Potency (PA-1) | Potency (Tov-21-G) | Potency (Tov112D)

CCC(COC)n1nnc2c(Nc3ccc(OC)cc3C)nc(C)cc21 (centres undefined)
inactive: Potency (JEG-3) | Potency (OV90) | Potency (PA-1) | Potency (Tov-21-G) | Potency (Tov112D)

CC(C)C[C@H](CC(=O)NO)C(=O)N[C@@H](Cc1ccc2ccccc2c1)C(=O)N[C@@H](C)C(=O)NCCN
inactive: Potency (JEG-3) | Potency (OV90) | Potency (PA-1) | Potency (Tov-21-G) | Potency (Tov112D)

CCC(CC)C(=O)Nc1sc2c(c1C#N)CCC(C(C)(C)CC)C2 (centres undefined)
inactive: Potency (JEG-3) | Potency (OV90) | Potency (PA-1) | Potency (Tov-21-G) | Potency (Tov112D)

C=C1C(=O)O[C@H](CCC)[C@H]1C(=O)O
inactive: Potency (JEG-3) | Potency (OV90) | Potency (PA-1) | Potency (Tov-21-G) | Potency (Tov112D)

O=C(O)CCCCCC[C@H]1C(=O)NC(=O)N1CC[C@@H](O)C1CCCCC1
inactive: Potency (JEG-3) | Potency (OV90) | Potency (PA-1) | Potency (Tov-21-G) | Potency (Tov112D)

CCOc1cc(CC(=O)NC(CC(C)C)c2ccccc2N2CCCCC2)ccc1C(=O)O (centres undefined)
inactive: Potency (JEG-3) | Potency (OV90) | Potency (PA-1) | Potency (Tov-21-G) | Potency (Tov112D)
